This is an account of results in the supplement of paper PMC11732987, “Enantioselective OTUD7B fragment discovery through chemoproteomics screening and high-throughput optimisation” (Communications Chemistry, 2025).

What all share (assay): log2 ratio of Biotin-Ahx-Ub-VS probe labelling (fragment/DMSO); higher = less target engagement (more negative = stronger competition), active = hit call of the paper (q ≤ 0.05, log2 ratio ≤ -1)
Details in all cases: compound concentration: 200 uM; treatment time: 3 h

In one assay the target is T1, OTUD6B (UniProt Q8N6M0).
T1 sequence (whole entry): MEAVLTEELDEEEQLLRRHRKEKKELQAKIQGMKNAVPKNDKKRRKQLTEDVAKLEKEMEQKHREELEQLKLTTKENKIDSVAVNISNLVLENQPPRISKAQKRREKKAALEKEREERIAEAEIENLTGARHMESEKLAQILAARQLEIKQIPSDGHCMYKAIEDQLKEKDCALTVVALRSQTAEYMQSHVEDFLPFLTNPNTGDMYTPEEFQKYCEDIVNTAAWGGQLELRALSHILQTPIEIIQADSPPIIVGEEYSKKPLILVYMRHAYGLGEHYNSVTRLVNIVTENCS
In a few lines:
(§1)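 Labelled DUBs were enriched with NeutrAvidin, digested with LysC and trypsin, and run by diaPASEF LC-MS/MS. The labelling used Biotin-Ahx-Ub-VS at 0.5 µM final for 1 h on HEK293T lysate (495 µg per sample) previously treated in triplicate with fragment at 200 µM or vehicle for 3 h. Values are average log2 fragment/vehicle ratios by unpaired t-test on global-median-normalised Spectronaut quantities of proteins with ≥2 unique peptides.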

Another assay has as its target T2, OTUD7B (UniProt Q6GQQ9).
T2 sequence (whole entry): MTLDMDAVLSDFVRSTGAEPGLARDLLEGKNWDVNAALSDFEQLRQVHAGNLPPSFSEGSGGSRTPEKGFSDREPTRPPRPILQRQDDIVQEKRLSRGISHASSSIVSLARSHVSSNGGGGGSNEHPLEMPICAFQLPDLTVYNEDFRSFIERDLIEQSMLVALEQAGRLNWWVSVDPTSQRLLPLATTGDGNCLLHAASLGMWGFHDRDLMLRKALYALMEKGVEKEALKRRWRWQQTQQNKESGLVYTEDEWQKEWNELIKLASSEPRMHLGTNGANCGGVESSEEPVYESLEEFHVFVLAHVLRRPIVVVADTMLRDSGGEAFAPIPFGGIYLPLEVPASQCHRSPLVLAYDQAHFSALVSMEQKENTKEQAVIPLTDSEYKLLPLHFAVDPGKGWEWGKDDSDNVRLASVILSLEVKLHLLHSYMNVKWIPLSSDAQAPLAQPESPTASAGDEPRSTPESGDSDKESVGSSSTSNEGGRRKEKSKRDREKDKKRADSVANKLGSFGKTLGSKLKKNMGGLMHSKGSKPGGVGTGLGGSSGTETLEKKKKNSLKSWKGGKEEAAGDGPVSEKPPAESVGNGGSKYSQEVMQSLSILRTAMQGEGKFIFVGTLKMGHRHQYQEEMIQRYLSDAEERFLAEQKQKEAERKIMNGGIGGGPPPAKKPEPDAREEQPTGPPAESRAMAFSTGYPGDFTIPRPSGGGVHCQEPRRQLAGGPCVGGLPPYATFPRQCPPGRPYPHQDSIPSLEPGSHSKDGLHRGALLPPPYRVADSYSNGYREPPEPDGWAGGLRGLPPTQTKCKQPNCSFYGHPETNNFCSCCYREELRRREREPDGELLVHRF
The procedure, abridged: as §1

For a further assay, the target named is PRPF8 (UniProt Q6P2Q9). The procedure, abridged: as §1
In another assay the target is T3, PSMD7 (UniProt P51665).
T3 sequence (whole entry): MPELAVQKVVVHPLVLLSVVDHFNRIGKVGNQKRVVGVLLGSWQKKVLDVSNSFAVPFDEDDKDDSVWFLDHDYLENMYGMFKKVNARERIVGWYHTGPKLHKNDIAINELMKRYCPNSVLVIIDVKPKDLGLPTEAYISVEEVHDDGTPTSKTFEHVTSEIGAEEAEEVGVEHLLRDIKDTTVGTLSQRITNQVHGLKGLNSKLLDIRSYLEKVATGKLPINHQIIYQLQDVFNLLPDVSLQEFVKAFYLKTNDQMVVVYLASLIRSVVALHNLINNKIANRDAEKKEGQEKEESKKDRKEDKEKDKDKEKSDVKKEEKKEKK
The procedure, abridged:
as §1

A further assay concerns the target UCHL1 (UniProt P09936). The procedure, abridged: as §1
A further assay has as its target T4, UCHL3 (UniProt P15374).
T4 sequence (whole entry): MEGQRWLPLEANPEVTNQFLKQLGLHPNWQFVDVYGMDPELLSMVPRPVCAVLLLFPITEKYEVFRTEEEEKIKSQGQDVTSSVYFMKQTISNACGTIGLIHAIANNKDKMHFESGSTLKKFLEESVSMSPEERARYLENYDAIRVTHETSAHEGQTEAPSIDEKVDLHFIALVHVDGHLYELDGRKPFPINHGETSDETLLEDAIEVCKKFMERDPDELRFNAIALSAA
The procedure, abridged: as §1

Another assay concerns the target T5, UCHL5 (UniProt Q9Y5K5).
T5 sequence (whole entry): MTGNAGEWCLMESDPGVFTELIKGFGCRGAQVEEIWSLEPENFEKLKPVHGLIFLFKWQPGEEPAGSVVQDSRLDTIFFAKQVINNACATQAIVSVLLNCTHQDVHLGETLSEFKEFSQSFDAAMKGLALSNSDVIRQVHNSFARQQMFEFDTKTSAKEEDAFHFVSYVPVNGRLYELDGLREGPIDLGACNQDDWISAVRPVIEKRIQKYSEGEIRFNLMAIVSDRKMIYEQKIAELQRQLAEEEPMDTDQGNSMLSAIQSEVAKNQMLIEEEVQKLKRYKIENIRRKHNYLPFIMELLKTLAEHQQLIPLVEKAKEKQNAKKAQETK
In a few lines: as §1

The target of the next assay is USP10 (UniProt Q14694). In a few lines:
as §1

The target of the next assay is T6, USP15 (UniProt Q9Y4E8).
T6 sequence (whole entry): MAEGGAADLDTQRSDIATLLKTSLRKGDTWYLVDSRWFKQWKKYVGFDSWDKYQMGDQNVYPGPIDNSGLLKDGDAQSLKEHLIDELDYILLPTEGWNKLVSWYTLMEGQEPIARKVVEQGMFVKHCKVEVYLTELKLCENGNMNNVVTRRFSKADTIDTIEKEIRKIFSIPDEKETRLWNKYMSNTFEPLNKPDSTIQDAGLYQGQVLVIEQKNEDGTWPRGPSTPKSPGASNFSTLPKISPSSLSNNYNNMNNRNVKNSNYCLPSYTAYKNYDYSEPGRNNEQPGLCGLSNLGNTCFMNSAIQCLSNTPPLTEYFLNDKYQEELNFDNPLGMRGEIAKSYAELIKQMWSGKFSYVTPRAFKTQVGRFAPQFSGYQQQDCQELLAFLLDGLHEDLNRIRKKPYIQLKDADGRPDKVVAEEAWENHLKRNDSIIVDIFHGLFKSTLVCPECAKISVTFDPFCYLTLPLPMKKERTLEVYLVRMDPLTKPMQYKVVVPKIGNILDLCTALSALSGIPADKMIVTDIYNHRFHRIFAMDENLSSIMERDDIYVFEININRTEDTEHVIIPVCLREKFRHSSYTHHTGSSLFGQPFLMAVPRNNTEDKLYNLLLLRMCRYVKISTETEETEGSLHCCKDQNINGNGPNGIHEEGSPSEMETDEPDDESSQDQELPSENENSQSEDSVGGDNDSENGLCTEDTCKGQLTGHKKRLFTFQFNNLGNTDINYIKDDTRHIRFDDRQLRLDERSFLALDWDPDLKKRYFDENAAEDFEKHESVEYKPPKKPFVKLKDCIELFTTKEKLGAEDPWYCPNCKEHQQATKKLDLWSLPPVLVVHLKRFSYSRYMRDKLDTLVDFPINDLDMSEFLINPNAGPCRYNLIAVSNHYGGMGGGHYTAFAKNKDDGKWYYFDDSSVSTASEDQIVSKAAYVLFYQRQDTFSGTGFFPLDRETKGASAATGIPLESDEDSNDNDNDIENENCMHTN
The procedure, abridged:
as §1

Each structure is given as a SMILES string. Unmarked numbers belong to inactive results.

UCHL1, sequence (P09936 whole entry, looked up): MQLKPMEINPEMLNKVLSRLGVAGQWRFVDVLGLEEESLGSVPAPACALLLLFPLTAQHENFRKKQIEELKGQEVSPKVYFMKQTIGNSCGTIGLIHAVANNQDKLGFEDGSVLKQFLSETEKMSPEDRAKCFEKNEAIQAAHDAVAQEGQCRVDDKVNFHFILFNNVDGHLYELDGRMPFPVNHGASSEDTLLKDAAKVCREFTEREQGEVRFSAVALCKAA
USP10, sequence (Q14694 whole entry): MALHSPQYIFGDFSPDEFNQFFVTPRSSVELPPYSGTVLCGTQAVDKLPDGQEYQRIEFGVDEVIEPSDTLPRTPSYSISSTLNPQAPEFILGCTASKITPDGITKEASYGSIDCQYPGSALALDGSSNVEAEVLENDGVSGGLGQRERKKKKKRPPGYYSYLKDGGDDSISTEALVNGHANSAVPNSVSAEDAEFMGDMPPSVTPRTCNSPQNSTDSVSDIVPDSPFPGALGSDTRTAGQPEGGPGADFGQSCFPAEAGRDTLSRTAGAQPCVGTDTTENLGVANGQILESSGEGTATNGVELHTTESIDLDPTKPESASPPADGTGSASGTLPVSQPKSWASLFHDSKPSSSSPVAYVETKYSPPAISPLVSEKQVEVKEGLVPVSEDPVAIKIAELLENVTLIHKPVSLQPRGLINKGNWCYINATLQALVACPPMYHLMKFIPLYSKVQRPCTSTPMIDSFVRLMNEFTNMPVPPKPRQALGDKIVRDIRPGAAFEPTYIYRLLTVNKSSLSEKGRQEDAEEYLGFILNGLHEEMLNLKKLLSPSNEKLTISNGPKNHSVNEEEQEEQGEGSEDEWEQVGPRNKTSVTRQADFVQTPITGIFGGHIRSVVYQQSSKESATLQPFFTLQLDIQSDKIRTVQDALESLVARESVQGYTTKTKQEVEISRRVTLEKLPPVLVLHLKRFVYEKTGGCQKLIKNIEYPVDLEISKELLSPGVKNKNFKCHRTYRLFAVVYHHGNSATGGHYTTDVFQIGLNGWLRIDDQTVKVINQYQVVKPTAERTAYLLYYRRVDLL

As for `Cc1ccc(-c2nnc(C)[nH]2)c(NC(=O)CCl)c1`, the “log2 ratio of Biotin-Ahx-Ub-VS probe labelling” value with OTUD6B was -0.00419; with OTUD7B, -0.183; with PRPF8 it was -0.0454; with PSMD7, -0.177; in the assay with UCHL1 it was -1.14 (active); with UCHL3, 0.176. The entries for the “log2 ratio of Biotin-Ahx-Ub-VS probe labelling” value in the assay with UCHL5, with USP10 and in the assay with USP15 were -0.152, 0.0193 and -0.0491, respectively.
